GALK inh – inhibitors of human galactokinase; Purified GALK, Kinase-Glo residual ATP luminescence; AID 1868; 270,000 tested, 0.007% active; Potency, µM (top dose mostly 57.5 µM), usual class: inhibitors; P51570
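Luminescence from leftover ATP (Ultra-Glo luciferase/luciferin) served as read-out after a 1 h room-temperature reaction of 5 nM GALK with 35 uM ATP and 100 uM galactose.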
TrxR1 substrate – rat thioredoxin reductase 1 substrate activity | 390,000 tested, 0.01% active | Potency, µM (titrated, usually from 114 µM) | O89049 | purified TrxR1 substrate turnover, NADPH consumption readout | AID 588456; further: nearly all actives have a fitted effect of over 50% in size
Target sequence (O89049 whole entry, looked up): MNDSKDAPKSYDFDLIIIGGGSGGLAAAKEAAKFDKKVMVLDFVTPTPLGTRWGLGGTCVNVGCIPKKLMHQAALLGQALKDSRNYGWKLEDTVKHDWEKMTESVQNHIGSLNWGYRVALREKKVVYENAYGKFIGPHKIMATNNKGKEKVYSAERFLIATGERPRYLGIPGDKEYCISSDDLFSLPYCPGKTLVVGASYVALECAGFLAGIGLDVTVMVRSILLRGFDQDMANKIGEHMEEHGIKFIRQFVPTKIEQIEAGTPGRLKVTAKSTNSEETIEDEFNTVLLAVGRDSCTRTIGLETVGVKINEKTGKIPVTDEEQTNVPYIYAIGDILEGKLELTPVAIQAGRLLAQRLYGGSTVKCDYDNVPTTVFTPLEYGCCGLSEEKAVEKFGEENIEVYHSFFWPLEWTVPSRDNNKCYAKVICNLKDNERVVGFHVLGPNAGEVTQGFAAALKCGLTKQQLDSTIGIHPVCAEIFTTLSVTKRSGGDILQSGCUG
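Rat TrxR1, dispensed at 90 nM, was prereduced with 400 uM NADPH (final) for 5 min at ~22 deg C, then incubated with compound 15 min before 400 uM selenite. A first-read NADPH fluorescence drop versus no-compound background flagged substrates.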
PI4K2A block – PI4K2A (human) kinase inhibition | Q9BTU6 | purified PI4K2A, ADP-Glo luminescence, 1 h; hits give low values | activity change, negative = inhibition, % at 76.9 µM | 420,000 tested, 0.13% active | AID 1346378; in the data active means activity change below about -50%; inconclusive means mostly about -30% to -49%
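In this quantitative HTS, ADP production by PI4K2A was quantified luminescently after 1 h at ambient temperature; 100 microM adenosine served as plate-quality control.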
rTrxR1 inhibitor – rat TrxR1 inhibition | O89049 | recombinant rTrxR1, NADPH fluorescence consumption, selenite substrate | Potency, µM (titrated, usually from 114 µM), usual class: inhibitors | 390,000 tested, 1% active; further: nearly all actives have a fitted effect of over 65% in size
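Rat TrxR1 (90 nM in the dispensed reagent) was pre-reduced with 400 uM NADPH for 5 min at room temperature, then incubated with compound for 15 min. After 400 uM selenite was added, NADPH fluorescence (Ex 340/Em 450 nm) was followed for 8 min.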
PKM2 act – activators of human pyruvate kinase M2; 260,000 tested, 0.34% active; Potency, µM (top dose mostly 57.5 µM), actives largely listed as activators; AID 1631; purified PKM2, Kinase-Glo ATP luminescence, activation; response scale: 0% is enzyme alone, no compound; P14618; further: nearly all actives have a fitted effect of over 55% in size
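Purified hPK-M2 (>95% pure) converted ADP (0.1 mM final) to ATP with 0.5 mM PEP in 50 mM imidazole pH7.2, KCl, MgCl2, Tween 20, BSA; 1 h at room temperature. ATP detected by Kinase-Glo luminescence.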
Large screens that a line does not name were inactive; ! = not confirmed by another sample. Sampled rows, rich in hits. Any-hit rate of the full collection: about 1.2%. Unless noted, the call rests on the fitted dose curve; in most records, active means well fitted curve in the direction sought with a large enough effect; inconclusive means small, poorly fitted or top-dose-only effect, or another doubt; inactive means no such curve, though single readings can be large; an effect the other way counts as inactive or inconclusive.

Cc1nnc(SCC2=C(C(=O)O)N3C(=O)C(NC(=O)Cn4nc(C(F)F)cc4C)C3SC2)s1 (stereo unspecified)	rTrxR1 inhibitor 45µM
CCN(CC(=O)Nc1ccc(NC(C)=O)cc1)CC(=O)Nc1cccc2ccccc12	none (no result: GALK inh, TrxR1 substrate, rTrxR1 inhibitor, PKM2 act)
O=C([C@@H]1C[C@H]1c1ccccc1)N1CC[C@H]2[C@H](CCCN2Cc2ccccc2)C1	none (no result: GALK inh, TrxR1 substrate, rTrxR1 inhibitor, PKM2 act)
COc1cccc(N2CCN(C(=O)CSc3nc4ncccc4[nH]3)CC2)c1	none (no result: GALK inh, TrxR1 substrate, rTrxR1 inhibitor, PKM2 act)
COc1ccc(CNC(=O)c2nc(S(=O)(=O)Cc3ccccc3)ncc2Cl)cc1	rTrxR1 inhibitor 3.16µM! (no result: PKM2 act)
Cn1c(CCNC(=O)c2ccco2)nc2cc(NS(=O)(=O)c3ccc(Cl)cc3)ccc21	PKM2 act 16µM
CCOc1ccc2nc(N3C(=O)C(O)=C(C(=O)c4ccco4)C3c3ccco3)sc2c1 (stereo unspecified)	none (no result: GALK inh, PKM2 act)
COC(=O)N1C(c2ccccc2)=Cc2ccccc2C1CC(C)=O (stereo unspecified)	none (no result: GALK inh, TrxR1 substrate, PI4K2A block, rTrxR1 inhibitor)
CCCC/C=C1/[C@H](CC)N(C)C2=N[C@@H](c3ccccc3)CC(=O)N21	none (no result: GALK inh, TrxR1 substrate, rTrxR1 inhibitor, PKM2 act)
CCC(=O)N1CCc2cc(Br)c(S(=O)(=O)N3CCCC(C(=O)NC(C)(C)C)C3)cc21 (stereo unspecified)	none (no result: GALK inh, TrxR1 substrate, rTrxR1 inhibitor, PKM2 act)
O=C1c2ccccc2C(=O)N1Nc1ccccc1	none
Cc1ccc(NN2C(=O)C=C(c3ccccc3)C2=O)cc1	rTrxR1 inhibitor 6.3µM
Fc1ccc(NC(=S)Nc2nccs2)cc1	rTrxR1 inhibitor 7.94µM
O=C(/C=C/c1cccc([N+](=O)[O-])c1)c1ccc([N+](=O)[O-])o1	rTrxR1 inhibitor 1.12µM (no result: GALK inh, PKM2 act)
CCOC(=O)C1=C(C)OC(=Cc2ccccc2)C1=O	none (no result: GALK inh, TrxR1 substrate, rTrxR1 inhibitor, PKM2 act)
Cc1nonc1C(=O)N/N=C/c1ccc(O)cc1O	PI4K2A block -79.4
CCCCCOc1ccc(C(=O)CCN2CCOCC2)cc1	rTrxR1 inhibitor 10µM
O=C(/C=C/c1ccco1)NCC(=O)N/N=C/c1ccccc1[N+](=O)[O-]	rTrxR1 inhibitor 44.7µM
CN(C)c1ccc(/C=C2\CCc3ccccc32)cc1	none (no result: GALK inh, PI4K2A block, PKM2 act)
COc1ccc(C)cc1NC(=O)COc1cc(=O)n(C)c2ccccc12	none (no result: GALK inh, PKM2 act)
O=C(CC1(O)C(=O)N(CCc2ccccc2)c2ccccc21)c1ccco1 (stereo unspecified)	none
Cc1cc(S(=O)(=O)NCC(c2ccco2)S(=O)(=O)c2cccs2)ccc1F (stereo unspecified)	rTrxR1 inhibitor 0.35µM (no result: GALK inh, PKM2 act)
NC(=O)c1sc2nc(-c3ccco3)ccc2c1N	rTrxR1 inhibitor 45µM
COc1ccc(OCc2nn3c(Cn4cnc5ccccc54)nnc3s2)cc1	PKM2 act 25µM
C=C(C)C(=O)Nc1cccc(C2=NOC3(C2)C[C@@H](C(N)=O)N(C(=O)/C=C/C=C/C)C3)c1 (stereo partly specified)	rTrxR1 inhibitor inconclusive, PKM2 act 12.6µM
CC(=O)Nc1ccc(S(=O)(=O)c2ccc(C)cc2)cc1	PKM2 act 14µM
O=C(COc1ccccc1)N/N=C/c1ccc([N+](=O)[O-])o1	rTrxR1 inhibitor 50µM
CCc1ccc(NC(=O)c2sc3nc(C)c(Cl)c(C)c3c2NC(=O)c2ccccc2)cc1	none (no result: GALK inh, PKM2 act)
CCOc1c(Cl)cc(CNc2ccc(N3CCCC3)cc2)cc1OC	rTrxR1 inhibitor 13µM
Cc1ccc2nc(-c3ccc(NC(=O)CSc4nnc(-c5cc(-c6ccc(F)cc6)n[nH]5)n4N)cc3)sc2c1	none (no result: GALK inh, TrxR1 substrate, rTrxR1 inhibitor, PKM2 act)
COc1ccc(N(Cc2ccccc2)C(=O)c2nc(S(C)(=O)=O)ncc2Cl)cc1	rTrxR1 inhibitor 1µM (no result: GALK inh, PKM2 act)
O=C(O)CNS(=O)(=O)c1ccc2c(c1)C(=O)c1cc(S(=O)(=O)NCC(=O)O)ccc1-2	none
O=C1CC(N2CCOCC2)=NC(=O)N1c1ccc(Br)cc1	none (no result: GALK inh, TrxR1 substrate, rTrxR1 inhibitor, PKM2 act)
CCS(=O)(=O)c1ncc(Cl)c(C(=O)NCc2ccccc2)n1	rTrxR1 inhibitor 5.62µM (no result: GALK inh, PKM2 act)
CCCSc1ncc(Cl)c(C(=O)N(Cc2ccccc2)c2ccc(OC)cc2)n1	none (no result: GALK inh, PKM2 act)
O=C(CCN1CCCC1Cc1ccccc1)c1ccc2c(c1)OCCO2 (stereo unspecified)	rTrxR1 inhibitor 0.316µM
Cc1ccc(C2CC(c3cccs3)=NN2C(=O)CCl)cc1 (stereo unspecified)	rTrxR1 inhibitor 12.6µM (no result: PKM2 act)
Cc1cccc(CCNC(=O)CSc2nc3c([nH]2)c(=O)n(C)c(=O)n3C)c1	none (no result: GALK inh, TrxR1 substrate, rTrxR1 inhibitor, PKM2 act)
CCCCc1cc(=O)oc2cc(C)c3c(C)coc3c12	none (no result: GALK inh, PKM2 act)
COc1ccc(N(Cc2cccs2)C(=O)COc2ccc(C(C)C)cc2)cc1	none (no result: GALK inh, PKM2 act)
CCOC(=O)C1CCCN(C(=O)CCS(=O)(=O)c2cc3c(cc2Cl)NC(=O)CO3)C1 (stereo unspecified)	none (no result: GALK inh, PKM2 act)
COCCc1nn2c(=O)cc(COC(=O)COc3ccccc3C)nc2s1	none (no result: GALK inh, PKM2 act)
Cc1cc(C(=O)N/N=C/c2ccc([N+](=O)[O-])o2)c(C)o1	rTrxR1 inhibitor inconclusive
O=C(CCN1CCOCC1)c1ccc(Br)cc1	rTrxR1 inhibitor 0.447µM
CC(=O)c1sc(NC(=O)C2(F)C(F)(F)C(F)(F)C(F)(F)C(F)(F)C2(F)F)nc1C	TrxR1 substrate inconclusive, rTrxR1 inhibitor 35.5µM
CCCCNc1nc2c(c(=O)n(Cc3ccc(Cl)cc3)c(=O)n2C)n1C	none (no result: GALK inh, PKM2 act)
Cc1nonc1C(=O)N/N=C/c1ccncc1	none
CCN(CC(=O)Nc1ccc(NC(C)=O)cc1)Cc1c(O)ccc2cc(Br)ccc12	rTrxR1 inhibitor 6.3µM
CCOC(=O)[C@H]1[C@H]2COc3ccc(C)cc3[C@@H]2N2C(=O)CN(Cc3ccco3)C(=O)[C@@]12C	rTrxR1 inhibitor 56µM (no result: GALK inh, PKM2 act)
Cc1ccc2cc(CN(CCN3CCOCC3)Cc3nnnn3Cc3ccco3)c(=O)[nH]c2c1C	none
C/C=C/C=C/C(=O)N1CC2(CC(c3cccc(NC(=O)/C=C/C)c3)=NO2)C[C@@H]1C(N)=O (stereo partly specified)	rTrxR1 inhibitor inconclusive, PKM2 act 8.91µM
COc1ccc(C(=O)CCN(C)C)c2ccccc12	rTrxR1 inhibitor 0.4µM (no result: GALK inh, PI4K2A block, PKM2 act)
Cc1ccc(-c2cc(C(=O)O)c3ccccc3n2)s1	rTrxR1 inhibitor 79.4µM (no result: PKM2 act)
CC(C)(C)c1ccc(CSc2nc3c(c(=O)[nH]2)CCCC3)cc1	none (no result: GALK inh, PKM2 act)
Cc1ccc(C)c(N2CCN(C(=O)Cn3c(=O)c4cccn4c4ccc(F)cc43)CC2)c1	none (no result: GALK inh, PKM2 act)
